The list is not random: actives were taken first. Their share in the collection is about 9.3%.
ELG1 genotoxic: inducers of genotoxicity in HEK293T ELG1-luciferase cells | HEK293T ELG1-luciferase reporter, luminescence, 16 h | Potency, µM (titrated, usually from 46 µM), inactives show at the top dose activity change, positive = activation, actives largely listed as activators | actives 1.3% (n = 330,000) | AID 504466; further: % of control where 0% means no effect; nearly all actives have a fitted effect of over 60% in size
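HEK293T cells expressing luciferase-tagged ELG1 were treated with compound or DMSO for 16 hr at 37°C. Luciferase activity was then read after 30 min with ONE-Glo at room temperature; rising signal flags genetic stress.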
Rab9 prom act: Rab9 promoter activation; Huh7 Rab9 promoter-luciferase reporter, luminescence, 24 h; Potency, µM (top dose mostly 9.22 µM), for the others: at the top dose activation, negative = inhibition, most hits filed as activators; actives 2.8% (n = 320,000); further: % of control where 0% means no effect; nearly all actives have a fitted effect of over 60% in size
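Measured in stably transfected Huh7 cells bearing a Rab9 promoter–luciferase construct: 24 h compound treatment at 37 °C, followed by luminescence detection.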
ELG1 repair inh: ELG1-dependent DNA repair inhibition. HEK293T ELG1-luciferase reporter, luminescence, 16 h; DNA damage induced by 5-fluorouridine. Potency, µM (highest dose often 46.1 µM), inactives show at the highest dose activity change, negative = inhibition, hits mostly inhibitors. actives 2.3% (n = 330,000); further: on the % scale 0 is the no-effect control and ±100 the full control effect; nearly all actives have a fitted effect of over 55% in size
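HEK293T cells expressing luciferase-tagged ELG1 (2,000/well) received 5-Fluorouridine plus compound or DMSO for 16 hr at 37 °C. Luciferase was read by ONE-Glo luminescence after 30 min at room temperature.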
FLuc modulator: inhibits or activates purified firefly luciferase, miR-21 counter-screen; P08659; actives 6.9% (n = 360,000); Potency, µM (titrated, usually from 57.5 µM), for the others: top-dose activity change, negative = inhibition, actives largely listed as inhibitors; purified FLuc, Km substrates, luminescence inhibition;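 further: plate controls were vehicle for no effect and reference inhibitor for full effect; nearly all actives have a fitted effect of over 55% in size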
Target sequence (P08659 whole entry, looked up): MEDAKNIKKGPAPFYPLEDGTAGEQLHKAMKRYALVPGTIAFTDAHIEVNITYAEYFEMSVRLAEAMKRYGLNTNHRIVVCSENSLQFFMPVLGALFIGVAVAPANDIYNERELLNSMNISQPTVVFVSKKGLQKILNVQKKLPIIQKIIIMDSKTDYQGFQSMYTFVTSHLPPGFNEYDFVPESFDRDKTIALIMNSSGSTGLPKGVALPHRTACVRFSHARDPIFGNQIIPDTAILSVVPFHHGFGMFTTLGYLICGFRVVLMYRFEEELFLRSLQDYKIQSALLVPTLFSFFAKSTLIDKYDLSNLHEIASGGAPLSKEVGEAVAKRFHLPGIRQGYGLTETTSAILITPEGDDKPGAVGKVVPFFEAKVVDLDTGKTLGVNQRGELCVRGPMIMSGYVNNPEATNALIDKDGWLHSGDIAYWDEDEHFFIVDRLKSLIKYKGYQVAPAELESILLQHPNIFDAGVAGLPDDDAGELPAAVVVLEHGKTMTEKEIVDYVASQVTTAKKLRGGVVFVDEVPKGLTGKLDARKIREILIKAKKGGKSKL
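Purified P. pyralis luciferase (10nM final) with 10uM D-luciferin and 10uM ATP (Km levels) in 50mM Tris acetate pH 7.5, 10mM Mg acetate, 0.01% Tween-20, 0.05% BSA; qHTS 6-point titration, ~60 µM downward; luminescence read.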
SMN2 splice up: increases expression of the SMN2 splice variant; Potency, µM (doses to about 46.1 µM), inactives show at the top dose activity change, positive = activation, usual class: activators; HEK293 SMN2-luciferase splicing reporter, luminescence, 30-36 h; actives 2.8% (n = 210,000); further: % of control where 0% means no effect; nearly all actives have a fitted effect of over 55% in size
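HEK293 cells carry an SMN2 minigene-luciferase reporter in which exon 7 inclusion puts luciferase in frame. Cells were seeded at 2000 cells/well, attached for 10-12 hours, then exposed to compounds for 30-36 hours at 37C before ONE-Glo luminescence.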
NPC1 promoter act: NPC1 promoter activation; Huh7 NPC1 promoter luciferase reporter, 24 h; Potency, µM (series often up to 9.22 µM), inactives show at the top dose activation, actives largely listed as activators; actives 2.4% (n = 320,000); further: % of control where 0% means no effect; nearly all actives have a fitted effect of over 60% in size
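Quantitative HTS used a cell-based reporter: Huh7 cells stably bearing the NPC1 promoter upstream of luciferase were treated with compounds for 24 h, and promoter activation was read as luminescence.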
Numbers without * were called inactive; ? = inconclusive; . = no result given; ! = a repeat was not active; [ ] = dose if it differs, or a comment. The call rests on the fitted dose curve; in most records, active means well fitted curve in the direction sought with a large enough effect; inconclusive means small, poorly fitted or top-dose-only effect, or another doubt; inactive means no such curve, though single readings can be large; an effect the other way counts as inactive or inconclusive. Potency means the concentration at half of the fitted maximal effect.

SMILES	ELG1 genotoxic	Rab9 prom act	ELG1 repair inh	FLuc modulator	SMN2 splice up	NPC1 promoter act
CC(Sc1nnc(NC2CC2)s1)C(=O)Nc1ccc(N2CCOCC2)cc1 (centres undefined)	1%	-6%	0%	-1%	.	1%
CCOc1ccc(NC(=O)CN2C(=O)C3(SCC(=O)N3c3ccc(F)cc3)c3ccccc32)cc1 (centres undefined)	.	.	.	5%	.	.
O=C(NNc1nc2cc3c(cc2s1)OCO3)c1cccc(F)c1	-4%	3%	?	17µM*	18%	9%
Cc1ccc(Nc2nc(C)cc(C)n2)c(Br)c1	8%	19%	?	21µM*	4%	22%
Cc1c(/C=N/NC(=O)c2ccccc2O)c2ccccn2c1C(=O)c1ccc(F)cc1	-17%	7%	23µM*	13µM*	-103%	-1%
Cc1[nH]c2ccccc2c1C(=O)C(=O)NC1CC1	?	1.3µM*	?	9.5µM*	.	?
Cc1cc(C)cc(NC2=C(N)C(=O)c3ccccc3C2=O)c1	?	?	?	15µM*	.	?
Cc1cccc(Nc2nnc(SCC(=O)c3ccc(Br)s3)s2)c1C	-3%	-1%	-3%	-8%	.	1%
C=CCc1ccccc1OCC(O)CN1C(=O)c2ccccc2C1=O (centres undefined)	-2%	3%	2%	-12%	.	-3%
CN(c1ccccc1C(=O)Nc1ccc2c(c1)OCO2)S(C)(=O)=O	1%	-3%	-6%	-5%	-4%	-2%
CC(C)c1c(C(=O)N/N=C/c2ccc(Cl)cc2Cl)nnn1-c1nonc1N	5%	0%	1%	6µM*	.	3%
CN1CCN(CCCOc2ccc(-c3ccccc3)cc2)CC1	?	?	?	19µM*	.	2.8µM*
OC(CNC1Cc2ccccc2C1)c1ccccc1 (centres undefined)	-2%	-2%	-2%	-1%	.	1%
Cc1onc(-c2ccccc2)c1C(=O)OCC(=O)NC(=O)c1ccccc1	3%	-4%	10%	1%	.	-2%
COC(=O)c1ccc(/C=C(\C#N)c2ccccn2)cc1	2.6µM*	0.89µM*	?	2.4µM*	?	1.1µM*
Cc1ccnc(NC(=O)c2ccc(S(=O)(=O)N3CCCCC3)cc2)c1	-1%	1%	-8%	-9%	.	3%
CN(C)c1ccc(C=C(c2nnnn2-c2ccccc2)c2nnnn2-c2ccccc2)cc1	-7%	-4%	12µM*	6%	-6%	-2%
O=C(NC1=NCCS1)c1sc2ccccc2c1Cl	2.9µM*	1.1µM*	?	2.1µM*	13µM*	1.3µM*
O=C(/C=C/c1ccc(OCc2ccccc2)c(OCc2ccccc2)c1)c1cccnc1	-1%	-11%	23%	-3%	-28%	-6%
C=C(C)Cn1c(SCC(=O)c2ccccc2)nc2sc3c(c2c1=O)CCCC3	.	.	.	-1%	5.6µM*	.
CC(=O)Nc1ccc(NC2=Nc3ccccc3N3C2=Nc2c(c(C)nn2-c2ccccc2)C3c2ccccc2)cc1 (centres undefined)	-12%	-17%	2.8µM*	5%	-103%	-31%
CCOc1ccc(C(=O)COC(C)=O)cc1	3%	9%	21%	?	4%	0%
C=CCNC(=S)NNC(=O)c1cc(C)nc2ccccc12	-2%	3%	-4%	-18%	1%	-3%
COc1cccc(Cn2cccc(NC(=O)Nc3ccccc3C)c2=O)c1	-7%	0%	-15%	5%	.	-7%
CC(O)c1cc2c(s1)c1cnn(Cc3ccccc3F)c(=O)c1n2C (centres undefined)	-3%	.	16%	.	.	.
SMILES	ELG1 genotoxic	Rab9 prom act	ELG1 repair inh	FLuc modulator	SMN2 splice up	NPC1 promoter act
OCCC1CN(Cc2cnc(N3CCOCC3)s2)CCN1C1CCCC1 (centres undefined)	-1%	1%	5%	1%	.	2%
CN(C)C(=S)Nc1nc2ccccc2s1	?	?	?	12µM*	.	?
O=C(O)c1ccc2c3c(cccc13)C(=O)N(c1ccccc1)C2=O	0%	-1%	-8%	3%	0%	-3%
CCOc1cc(/C=C/c2ccc3cccc([N+](=O)[O-])c3n2)ccc1O	0%	-1%	-23%	?	9%	-3%
Cc1ccc(-c2nc3ccc(Cl)cc3n2OC(C)C(=O)O)cc1 (centres undefined)	?	0%	?	11µM*	?	0%
O=C(Nc1cccnc1Cl)c1cccc(S(=O)(=O)N2CCOCC2)c1	0%	0%	1%	0%	.	1%
COC(CNC(=O)c1coc2nc3ccccc3nc12)OC	1%	0%	0%	11µM*	.	2%
CCOC(=O)c1cc2c(s1)-c1c(C)cccc1OC2	?	?	?	13µM*	0%	?
O=S(=O)(c1ccc(Br)cc1)c1nnn2c1nc(NCc1ccc3c(c1)OCO3)c1sccc12	.	.	.	-1%	.	.
COc1cc(OC)cc(-c2n[nH]c(=S)n2-c2ccc3c(c2)OCO3)c1	4%	2%	9%	-16%	14%	0%
Cc1ccc2c(c1)sc1nc(=O)n(-c3cccc(Cl)c3)c(=O)n12	?	1.6µM*	?	6%	11µM*!	1.6µM*
Cc1ccc(C2=C(O)c3ccccc3C(=O)C2=O)cc1	-3%	4%	-7%	?	.	-1%
COc1ccc(CN(C)C(=O)c2ccc3c(=O)n4c(nc3c2)CCC4)cc1	?	1.8µM*	?	8.5µM*	.	2.2µM*
Cc1nn(C(C)C(=O)NC2CCC(C)CC2)c(=O)c2nn(-c3ccccc3)c(C)c12 (centres undefined)	9%	24%	?	?	.	?
CCOC(=O)/C(C#N)=C\c1ccc(N2CCN(C)CC2)cc1	4%	-3%	20%	12µM*	1%	-1%
N#CC(Cc1ccccc1)(Cc1ccccc1)C(=O)NN	-2%	10%	-15%	0%	.	1%
O=C(Cn1cncn1)c1ccccc1	2%	-1%	-11%	-2%	.	12%
O=C(Cn1ncc2c3ccccc3n(Cc3ccc(Cl)cc3)c2c1=O)N1CCCCCC1	.	.	.	-8%	-1%	.
COc1cccc(-c2ncc3ccccn23)c1	?	2.8µM*	?	8.5µM*	14µM*	4µM*
